Among the data in PubChem BioAssay (Tox21) are outcome and Potency values, retold here.

A short description of assay [1]: qHTS assay to identify small molecule phospholipidosis (PLD) inducers (AID 1259344; active = well fitted curve in the direction sought with a large enough effect; an effect the other way counts as inactive or inconclusive). An outline of the steps: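 Cells (HepG2, 900 per well) attach for 4 h, receive LipidTOX Red and compound together, incubate 24 h at 37 C, are fixed 30 min with paraformaldehyde/Hoechst, then imaged at one site per well.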
On the technique in general: In qHTS, concentration-response curves come from the screen itself.

Assay [2] is described as follows: qHTS assay to identify small molecule HDAC inhibitors (AID 1259364).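 Note: wild-type HCT-116 cells with endogenous class I/II HDAC activity; top concentration of the series differs between compounds; nearly all actives have a fitted effect of over 45% in size.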 In short, it runs like this: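 HCT-116 wt cells, 1,500/well, overnight attach. Compounds (DMSO) 2 h, 37 °C. HDAC-Glo I/II, 30 min RT. Luminescence.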
A short description of assay [3]: qHTS assay to identify small molecule HDAC inhibitors - cell viability counter screen (AID 1259365). Note: series mostly up to about 92 µM; nearly all actives have a fitted effect of over 50% in size. An outline of the steps:
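HCT-116 wild-type, overnight attachment; 2hr drug exposure, 37C; CellTiter-Glo luminescent ATP readout after 30min RT.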

Assay [4] in a line: qHTS assay to identify small molecule antagonists of the sonic hedgehog signaling (Shh) pathway - cell viability counter screen (AID 1259367). Note: nearly all actives have a fitted effect of over 55% in size. In short, it runs like this: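 Cytotoxicity was assessed in parallel with Shh reporter activity by measuring live-cell protease fluorescence (CellTiter-Fluor) in NIH/3T3 cells stably carrying Gli1-Luc, treated with compound under conditioned medium stimulation for 23 hr plus 1 hr reagent incubation.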

The nature of assay [5]: qHTS assay to identify small molecule agonists of the sonic hedgehog signaling (Shh) pathway (AID 1259368; calls by dose curve;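 note: NIH/3T3-derived 3T3Gli1-Luc cells carrying a stable Gli1-driven firefly luciferase reporter; series mostly up to about 92 µM; nearly all actives have a fitted effect of over 15% in size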). An outline of the steps: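 Following a 24 hr incubation with DMSO-dissolved compounds at 37 C, 5% CO2, Gli1-Luc NIH/3T3-derived cells received luciferase reagent for 30 min at room temperature prior to luminescence measurement.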
Assay [6] is described as follows: qHTS assay to identify small molecule antagonists of the sonic hedgehog signaling (Shh) pathway (AID 1259369; calls by dose curve; note: nearly all actives have a fitted effect of over 45% in size). In short, it runs like this:
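Read-out is luminescence from a firefly luciferase gene controlled by the Gli1 response element, in 3T3Gli1-Luc cells pre-incubated 4hr then exposed to compounds and conditioned medium for 24hr.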

For assay [7], the target named is Estrogen receptor beta (Homo sapiens) (UniProt Q92731). Description: qHTS assay to identify small molecule agonists of the estrogen receptor beta (ER-beta) signaling pathway (AID 1259377; active = well fitted activation curve with a large enough effect in the signal ratio in the repeat runs, not every such curve was filed as active; the % refers to the signal ratio). An outline of the steps: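 qHTS in ER-beta-UAS-bla HEK293T cells: 6 hr settling, then 16 hr compound at 37C, then LiveBLAzer substrate 2 h at RT before fluorescence reading.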

The target is the same in assay [8]. In words: qHTS assay to identify small molecule antagonists of the estrogen receptor beta (ER-beta) signaling pathway (AID 1259378; active = well fitted inhibition curve with a large enough effect in the signal ratio in the repeat runs, not every such curve was filed as active; the % refers to the signal ratio; note: potency is the fitted concentration of half-maximal effect). An outline of the steps: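 ER-beta-UAS-bla HEK293T (GripTite) cells in 2% charcoal-stripped FBS medium were preincubated 6 hr at 37C, dosed with compound, then stimulated with 1 nM E2 (final) for 16 hr; beta-lactamase reporter read by B/G FRET fluorescence after 2 hr substrate loading.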

A short description of assay [9]: qHTS assay to identify small molecule agonists of the androgen receptor (AR) signaling pathway in the presence of an antagonist - cell viability counter screen (AID 1259379).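 Note: MDA-kb2 human breast cancer cells carrying an MMTV luciferase reporter; series mostly up to about 92 µM; nearly all actives have a fitted effect of over 25% in size.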 In short, it runs like this: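 Each compound was tested at 15 concentrations on MDA-kb2 cells in the presence of 3.0uM nilutamide. Viability was measured by CellTiter-Fluor fluorescence after a 16 hr incubation at 37C in a CO2-free atmosphere.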

Assay [10] can be described thus: qHTS assay to identify small molecule antagonists of the estrogen receptor beta (ER-beta) signaling pathway - cell viability counter screen (AID 1259382). Note: series mostly up to about 92 µM; nearly all actives have a fitted effect of over 55% in size. In short, it runs like this:
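CellTiter-Glo ATP luminescence measured after the LiveBLAzer read in the same wells; ER-beta-UAS-bla HEK293T cells, 16 hr compound treatment with 1nM 17-beta-estradiol agonist at 37C, 5% CO2.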

Assay [11] can be described thus: qHTS assay to identify small molecule agonists or antagonists of the thyroid stimulating hormone receptor (TSHR) signaling pathway - wild type cell line counter screen (AID 1259384; calls by dose curve). An outline of the steps:
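Wild-type HEK293 cells were plated 18 h at 37 C/5% CO2, pin-dosed with compound plus Ro20-1724 medium, held 30 min at room temperature, then given cAMP-d2 and anti-cAMP-cryptate; fluorescence was read after 1 h. Fifteen concentrations, triplicate.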

In assay [12] the target is Thyrotropin receptor (Homo sapiens) (UniProt P16473). In words: qHTS assay to identify small molecule antagonists of the thyroid stimulating hormone receptor (TSHR) signaling pathway (AID 1259385; calls by dose curve; note: nearly all actives have a fitted effect of over 20% in size; note: potency is the fitted concentration of half-maximal effect). In short, it runs like this:
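TSHR-HEK293 cells were plated and held 18 h at 37C/5% CO2, then given compound plus Ro20-1724 and stimulated with TSH at 1.5 ng/mL final. After 30 min at room temperature, cAMP was detected with cAMP-d2/anti-cAMP-cryptate (1 h) by fluorescence.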

A short description of assay [13]: qHTS assay to identify small molecule agonists of the estrogen receptor alpha (ER-alpha) signaling pathway in the presence of an antagonist - cell viability counter screen (AID 1259386).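 Note: series mostly up to about 92 µM; cells exposed to compounds for 22 h at 37 °C before the viability read; nearly all actives have a fitted effect of over 30% in size.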 In short, it runs like this:
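Using estrogen-depleted VM7Luc4E2 cells, the 15-concentration compound series was applied together with 10.0nM ICI-182,780 and incubated 22hr at 37C/5% CO2. Cell viability was then scored by CellTiter-Fluor.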

Assay [14] addresses Progesterone receptor (Homo sapiens) (UniProt P06401). Description: qHTS assay to identify small molecule agonists of the progesterone receptor (PR) signaling pathway (AID 1346784; calls by dose curve; note: nearly all actives have a fitted effect of over 30% in size; note: potency is the fitted concentration of half-maximal effect). An outline of the steps:
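Fluorescence from LiveBLAzer B/G FRET substrate cleavage (2 hr, RT) reported PR activation in PR-UAS-bla HEK 293T cells treated 16 hr at 37C/5% CO2 with compounds; medium contained 2% charcoal-stripped FBS.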

Assay [15] has the same target. In words: qHTS assay to identify small molecule antagonists of the progesterone receptor (PR) signaling pathway (AID 1346795; active = well fitted inhibition curve with a large enough effect in the signal ratio in the repeat runs, not every such curve was filed as active; the % refers to the signal ratio; note: potency is the fitted concentration of half-maximal effect). In short, it runs like this:
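Fluorescence intensity measured 2 hr after adding beta-lactamase FRET substrate to PR-UAS-bla HEK293T cells that had been co-treated 16 hr with compound and 1 nM R5020 (final concentration) in 2% charcoal-stripped FBS.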

Assay [16] can be described thus: qHTS assay to identify small molecule antagonists of the progesterone receptor (PR) signaling pathway - cell viability counter screen (AID 1346798). Note: series mostly up to about 92 µM; nearly all actives have a fitted effect of over 50% in size. In short, it runs like this:
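CellTiter-Glo luminescence; PR-UAS-bla HEK293T, 3,000 cells/well; compound + R5020, 16 hr, 37C/5% CO2; 30 min RT before read.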

Assay [17] can be described thus: qHTS assay to identify small molecule agonists of the estrogen receptor beta (ER-beta) signaling pathway - cell viability counter screen (AID 1259380). Note: nearly all actives have a fitted effect of over 30% in size. An outline of the steps:
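Compounds dissolved in DMSO were pin-transferred onto ER-beta-UAS-bla HEK293T cells that had settled 6 hr, and exposure ran 16 hr at 37C. Following the reporter read, CellTiter-Glo luminescence after 30 min at room temperature indicated cytotoxicity.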

Assay [18] deals with Estrogen receptor (Homo sapiens) (UniProt P03372). Description: qHTS assay to identify small molecule agonists of the estrogen receptor alpha (ER-alpha) signaling pathway in the presence of an antagonist (AID 1259383; calls by dose curve; note: top concentration of the series differs between compounds; nearly all actives have a fitted effect of over 15% in size). In short, it runs like this:
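Luminescent ERE-luciferase reporter, VM7Luc4E2 cells (endogenous ER-alpha); 10.0nM ICI-182,780 final; 15-point compound titration; 22hr at 37C; ONE-Glo, 30min RT.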

Assay [19] in a line: qHTS assay to identify small molecule agonists of the sonic hedgehog signaling (Shh) pathway - cell viability counter screen (AID 1259366). Note: nearly all actives have a fitted effect of over 50% in size. In short, it runs like this: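 Compounds in DMSO were pin-transferred onto 3T3 Gli1-Luc cells that had settled 4hr; plates then stood 24hr at 37C and 5% CO2. One hour before the end, CellTiter-Fluor was added and fluorescence recorded.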

Molecules are shown by their SMILES. Results filed as inconclusive are left out. Calls of active or inactive are those of the source. Unless noted, calls come from the whole dose curve; as a rule, active = well fitted curve in the direction sought with a large enough effect in the repeat runs; inconclusive = weak or mixed curves; inactive = no such curve, though single readings can be large; an effect the other way counts as inactive or inconclusive.

Chain of Thyrotropin receptor (Homo sapiens) (P16473 whole entry, looked up): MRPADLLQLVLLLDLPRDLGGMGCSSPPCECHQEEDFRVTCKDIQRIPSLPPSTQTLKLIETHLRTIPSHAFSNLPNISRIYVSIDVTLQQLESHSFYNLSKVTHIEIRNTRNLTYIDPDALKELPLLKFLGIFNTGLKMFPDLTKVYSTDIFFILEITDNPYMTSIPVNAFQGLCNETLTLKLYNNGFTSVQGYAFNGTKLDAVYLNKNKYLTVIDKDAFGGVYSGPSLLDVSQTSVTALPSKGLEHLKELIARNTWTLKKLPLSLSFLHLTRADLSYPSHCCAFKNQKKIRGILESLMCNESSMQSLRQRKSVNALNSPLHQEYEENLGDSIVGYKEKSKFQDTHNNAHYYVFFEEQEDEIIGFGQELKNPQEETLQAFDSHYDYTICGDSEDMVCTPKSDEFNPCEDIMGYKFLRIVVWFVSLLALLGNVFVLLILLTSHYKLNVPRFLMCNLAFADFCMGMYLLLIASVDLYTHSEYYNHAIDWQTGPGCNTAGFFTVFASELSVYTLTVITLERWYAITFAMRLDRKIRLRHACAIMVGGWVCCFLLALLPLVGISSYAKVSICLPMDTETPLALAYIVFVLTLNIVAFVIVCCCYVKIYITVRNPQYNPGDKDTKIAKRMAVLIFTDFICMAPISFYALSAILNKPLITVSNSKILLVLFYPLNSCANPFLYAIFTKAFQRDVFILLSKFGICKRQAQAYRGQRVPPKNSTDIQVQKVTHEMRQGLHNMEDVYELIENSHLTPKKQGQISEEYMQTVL
Chain of Estrogen receptor beta (Homo sapiens) (Q92731 whole entry, looked up): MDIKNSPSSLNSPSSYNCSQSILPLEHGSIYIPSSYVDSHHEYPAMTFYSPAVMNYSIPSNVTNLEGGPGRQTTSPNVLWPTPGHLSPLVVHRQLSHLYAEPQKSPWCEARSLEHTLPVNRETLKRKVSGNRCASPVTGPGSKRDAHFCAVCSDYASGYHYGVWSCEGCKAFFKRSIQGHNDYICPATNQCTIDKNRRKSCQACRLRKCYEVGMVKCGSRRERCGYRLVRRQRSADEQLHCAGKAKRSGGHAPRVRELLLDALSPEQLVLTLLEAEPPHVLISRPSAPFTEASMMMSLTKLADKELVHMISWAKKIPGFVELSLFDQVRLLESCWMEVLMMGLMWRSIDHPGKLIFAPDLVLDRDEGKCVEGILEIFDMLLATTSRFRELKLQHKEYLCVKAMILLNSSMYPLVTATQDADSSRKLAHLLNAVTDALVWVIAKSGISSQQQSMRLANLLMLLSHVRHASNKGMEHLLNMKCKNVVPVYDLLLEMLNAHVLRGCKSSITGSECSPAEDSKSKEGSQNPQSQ
Chain of Progesterone receptor (Homo sapiens) (P06401 whole entry, looked up): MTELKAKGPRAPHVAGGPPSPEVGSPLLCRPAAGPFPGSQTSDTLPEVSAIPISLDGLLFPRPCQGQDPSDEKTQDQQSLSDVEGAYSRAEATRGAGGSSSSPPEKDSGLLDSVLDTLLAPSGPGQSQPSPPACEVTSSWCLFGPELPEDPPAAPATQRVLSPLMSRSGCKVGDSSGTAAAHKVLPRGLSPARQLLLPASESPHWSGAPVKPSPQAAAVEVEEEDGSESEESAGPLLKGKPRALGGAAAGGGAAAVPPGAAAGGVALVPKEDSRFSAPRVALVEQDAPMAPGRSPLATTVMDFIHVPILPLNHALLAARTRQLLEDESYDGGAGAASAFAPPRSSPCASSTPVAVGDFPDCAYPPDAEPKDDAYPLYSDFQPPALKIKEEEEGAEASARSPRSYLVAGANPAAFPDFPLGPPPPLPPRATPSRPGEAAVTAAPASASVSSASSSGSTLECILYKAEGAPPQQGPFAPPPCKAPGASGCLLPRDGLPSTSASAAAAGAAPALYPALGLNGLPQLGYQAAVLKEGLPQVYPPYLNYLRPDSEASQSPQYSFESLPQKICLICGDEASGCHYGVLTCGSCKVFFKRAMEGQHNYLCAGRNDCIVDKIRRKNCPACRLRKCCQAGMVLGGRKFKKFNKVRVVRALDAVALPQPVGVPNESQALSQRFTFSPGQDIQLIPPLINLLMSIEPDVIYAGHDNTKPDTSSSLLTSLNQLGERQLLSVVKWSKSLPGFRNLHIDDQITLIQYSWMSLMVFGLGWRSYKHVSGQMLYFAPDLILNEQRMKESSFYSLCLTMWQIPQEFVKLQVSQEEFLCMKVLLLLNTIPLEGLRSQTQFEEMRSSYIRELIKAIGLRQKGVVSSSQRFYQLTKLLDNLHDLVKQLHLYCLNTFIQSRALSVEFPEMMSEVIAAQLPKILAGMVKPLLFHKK
Chain of Estrogen receptor (Homo sapiens) (P03372 whole entry, looked up): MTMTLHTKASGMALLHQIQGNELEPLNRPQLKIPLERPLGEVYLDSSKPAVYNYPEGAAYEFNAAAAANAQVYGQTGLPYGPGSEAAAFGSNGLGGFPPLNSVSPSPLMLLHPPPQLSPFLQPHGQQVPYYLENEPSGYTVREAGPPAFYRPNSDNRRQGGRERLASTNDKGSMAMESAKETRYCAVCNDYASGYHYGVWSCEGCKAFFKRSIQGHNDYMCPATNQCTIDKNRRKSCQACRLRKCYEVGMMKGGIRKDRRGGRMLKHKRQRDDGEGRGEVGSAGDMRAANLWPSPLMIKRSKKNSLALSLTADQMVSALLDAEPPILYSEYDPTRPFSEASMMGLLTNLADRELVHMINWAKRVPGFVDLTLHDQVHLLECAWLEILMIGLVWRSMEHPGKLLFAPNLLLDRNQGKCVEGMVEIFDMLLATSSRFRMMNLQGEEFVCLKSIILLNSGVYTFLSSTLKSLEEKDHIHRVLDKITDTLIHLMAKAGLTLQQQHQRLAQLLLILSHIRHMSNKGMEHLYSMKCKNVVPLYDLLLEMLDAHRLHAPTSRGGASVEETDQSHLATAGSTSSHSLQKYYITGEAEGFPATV

On to `C#CCN(C)Cc1ccccc1`, for which the result in assay [1], in assay [3], in assay [5] and in assay [11] was inactive. Further, the Potency entry in assay [2], in [4], in assay [6], in [7], in [8] and in assay [9] was “inactive” throughout. Further, the Potency entry in assay [10], in [12], in [13], in [14], in assay [15] and in [16] was “inactive” throughout.
As for `CCc1ccc(CCOc2ccc(CC3SC(=O)NC3=O)cc2)nc1` (stereo not given), the result in assay [1], in [3] and in assay [5] was inactive. The Potency result in [2], in assay [4], in assay [7], in assay [9], in assay [17] and in assay [10] was “inactive” in each case. The Potency entry in assay [18], in assay [13] and in assay [14] was “inactive” each time.
As to `COc1ccc2cc([C@H](C)C(=O)O)ccc2c1`, the molecule was called inactive in assay [1], in assay [3] and in assay [5]. Moreover, the Potency result in assay [2], in assay [4], in assay [9], in assay [10], in assay [12] and in [13] was “inactive” in each case. In addition, the Potency entry in assay [14], in assay [15] and in assay [16] was “inactive” in each case.
As to `C=CCNC(N)=S`, the call in assay [1], in assay [3], in assay [5] and in assay [11] was inactive. In addition, the Potency entry in assay [2], in [19], in assay [4], in [7], in [8] and in [9] was “inactive” each time. For the same molecule, the Potency result in assay [10], in assay [12], in assay [13], in [14], in assay [15] and in assay [16] was “inactive” in each case.
As to `O=C(O)CCCC[C@@H]1SC[C@@H]2NC(=O)N[C@@H]21`, the outcome in [1], in [3], in assay [5] and in assay [11] was inactive. The Potency result in assay [2], in [19], in [4], in assay [6], in assay [7] and in assay [8] was “inactive” throughout. In addition, the Potency entry in [9], in [17], in assay [10], in assay [12], in [13] and in assay [16] was “inactive” throughout.
Consider `CCCCC(CC)COC(=O)C(C#N)=C(c1ccccc1)c1ccccc1` (stereo not given), for which the result in assay [1], in assay [3] and in assay [5] was inactive. For the same molecule, the Potency result in assay [2], in assay [19], in assay [4], in [6], in assay [7] and in assay [9] was “inactive” in each case. In addition, the Potency result in [10], in [13], in assay [14] and in assay [16] was “inactive” throughout. Further, the figures for the Potency in assay [8], in assay [12] and in [15] were 19.3 µM (active), 61.1 µM (active) and 8.63 µM (active), respectively.
As for `CC(=O)OCC(=O)[C@@]12N=C(C)O[C@@H]1C[C@H]1[C@@H]3CCC4=CC(=O)C=C[C@]4(C)[C@H]3[C@@H](O)C[C@@]12C`, the call in assay [1], in [3] and in assay [5] was inactive. In addition, the Potency entry in [2], in [4], in [6], in assay [7], in assay [8] and in assay [9] was “inactive” each time. Also, the Potency entry in assay [10], in assay [12], in assay [13], in assay [15] and in assay [16] was “inactive” each time. The Potency in [14] is 0.686 µM (active).
In the case of `CC(=O)Nc1ccccc1`, the result in assay [1], in assay [3], in assay [5] and in assay [11] was inactive. In addition, the Potency result in [2], in assay [19], in [4], in assay [7], in assay [8] and in [9] was “inactive” each time. In addition, the Potency result in [17], in assay [10], in [12], in assay [13], in assay [14] and in assay [15] was “inactive” in each case. Further, the Potency result in assay [16] was “inactive”.
